MCF10A rerep: inducers of DNA re-replication in MCF 10A breast cells. MCF 10A DNA re-replication, Hoechst nuclear intensity, 48 h. Potency, µM (top dose mostly 46.1 µM), for the others: at the top dose activity, positive = re-replication, actives largely listed as activators. 2.9% of 350,000 active; also: % of control where 0% means no effect; nearly all actives have a fitted effect of over 50% in size
ELG1 repair inh: ELG1-dependent DNA repair inhibition; HEK293T ELG1-luciferase reporter, luminescence, 16 h; DNA damage induced by 5-fluorouridine; Potency, µM (highest dose often 46.1 µM), inactives show top-dose activity change, negative = inhibition, most hits filed as inhibitors; 2.3% of 330,000 active; also: % is scaled to controls: 0 for no effect and ±100 for the full control effect; nearly all actives have a fitted effect of over 55% in size
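In this reporter screen, reduction of luminescence relative to DMSO vehicle indicated activity. Compounds and 5-fluorouridine were added together to 2,000 cells per well, incubated for 16 hr at 37 °C, then developed with ONE-Glo.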
SW480 rereplic: DNA re-replication induction in SW480 cells | SW480 DNA re-replication, Hoechst DNA content imaging, 48 h | Potency, µM (top dose mostly 46.1 µM), for inactives: top-dose re-replication activation, most hits filed as activators | 1.8% of 340,000 active; also: % of control where 0% means no effect; nearly all actives have a fitted effect of over 55% in size
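Hoechst fluorescence of nuclei (405 nm excitation, 500-530 nm emission) measured by plate-scanning imager after 48 hr compound exposure at 37 C; re-replication scored as increased number of nuclei with elevated intensity.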
KB-3-1 tox: KB-3-1 parental cell cytotoxicity. 1.4% of 400,000 active. KB-3-1 viability, CellTiter-Glo ATP luminescence, 72 h. AID 1347075. Potency, µM (series often up to 46.1 µM), actives largely listed as cytotoxic; also: % is scaled to controls: 0 for no effect and ±100 for the full control effect; nearly all actives have a fitted effect of over 60% in size
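Cells are dispensed, compounds pinned in, plates held at 37 °C for 72 h, then CellTiter-Glo is added and luminescence read after 10 minutes. Cell line: parental KB-3-1 in phenol-red-free DMEM, 10% FBS.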
KB-V1 MDR tox: kills drug-selected multidrug resistant KB-V1 cells. KB-V1 MDR cells viability, CellTiter-Glo, 72 h. 3.4% of 400,000 active. Potency, µM (series often up to 46.1 µM), hits mostly cytotoxic; also: % is scaled to controls: 0 for no effect and ±100 for the full control effect; nearly all actives have a fitted effect of over 60% in size
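Following 72 h at 37 degrees C with compound, KB-V1 cell viability was read by CellTiter-Glo luminescence, medium being phenol-red-free DMEM plus 10% FBS; concentration-response parameters came from normalized, curve-fitted qHTS data.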
* marks the source's active call; other numbers are inactive results; i = inactive; ? = inconclusive; / = not tested or not shown; ! = not confirmed by another sample; [ ] = another dose, or the depositor's remark. The list is not random: actives were taken first. Their share in the collection is about 8.1%. Calls follow the shape of the dose curve; as a rule, active = well fitted curve in the direction sought with a large enough effect; inconclusive = small, poorly fitted or top-dose-only effect, or another doubt; inactive = no such curve, though single readings can be large; an effect the other way counts as inactive or inconclusive. Potency is read from the fitted curve at half-maximal effect.

SMILES	MCF10A rerep	ELG1 repair inh	SW480 rereplic	KB-3-1 tox	KB-V1 MDR tox
CCOc1ccc(NC(=O)CN(C)C(=O)c2cccc3ccccc23)cc1OCC	2.4%	2.0%	-4.1%	?	?
CCN(c1ccccc1)S(=O)(=O)c1ccc2c(c1)OCCO2	-1.7%	-1.0%	-8.1%	i	i
COc1cccc(C2CC(=O)Nc3cc4c(cc32)CCC4)c1 (stereo not given)	5.17µM*	-12.0%	8.2µM*	7.31µM*	5.8µM*
CCOC(=O)c1c(NC(=O)c2ccoc2C)sc(C(=O)N(C)C)c1C	-2.5%	7.31µM*	-2.9%	i	i
COCCNC(=O)/C(C#N)=C/C(C)=C/c1ccccc1	17.5%	?	11.7%	i	i
COc1ccc(NC(=O)c2c(N)c(C(=O)c3ccc(C)cc3)n3ccccc23)cc1OC	/	/	/	i	i
CN(C)c1cc(O)c(C(=S)Nc2ccccc2)c(N(C)C)c1	?	14.1%	15.7%	?	16.4µM*
COc1ccccc1OCCn1cc(C(=O)c2ccco2)c2ccccc21	14.9%	?	-10.4%	i	13µM*
COc1ccc(CN(C(=O)c2ccc(-c3ccccc3)[nH]2)C(C(=O)NC(C)(C)C)c2ccncc2)cc1 (stereo not given)	13.6%	?	?	?	11.6µM*
Cc1cc(NC(=O)C(Cl)Cl)cc2c1OCO2	-28.0%	/	-5.4%	i	i
COC(=O)c1sccc1NC(=O)Nc1cccc([N+](=O)[O-])c1	3.6%	0.2%	0.6%	i	i
O=C(Nc1cccc(C(=O)N2CCN(c3cccc(Cl)c3)CC2)c1)c1nsc2ccccc12	/	/	/	i	i
O=C(COc1cccc(NC(=O)c2ccccc2)c1)c1ccccc1	0.4%	3.9%	12.0%	i	i
CCNC(=O)C1(C)CCN(C(=O)c2cccc3ccccc23)C1 (stereo not given)	/	/	/	i	i
CCCCC(CC)CNC(=O)CCCn1c(=O)[nH]c2ccsc2c1=O (stereo not given)	/	/	/	i	i
COc1cc(S(=O)(=O)N(Cc2ccco2)C2CCCC2)ccc1-n1cnnn1	10.1%	-12.6%	-0.4%	i	i
O=C(O)c1cccc(NC(=S)NC(NC(=O)c2cccc([N+](=O)[O-])c2)C(Cl)(Cl)Cl)c1 (stereo not given)	-0.7%	4.6%	-15.8%	i	i
Cc1ccc(C)c(S(=O)(=O)N2CCCOC2CNC(=O)C(=O)NCc2ccco2)c1 (stereo not given)	-1.3%	-22.6%	8.3%	?	23.1µM*
O=C(Nc1cc(S(=O)(=O)N2CCOCC2)ccc1N1CCOCC1)c1ccccc1Cl	-1.3%	-16.4%	3.3%	i	i
CCOc1ccc(S(=O)(=O)N2CCc3cc(OC)c(OC)cc3C2)cc1	-46.0%	-14.2%	-689.3%	i	2.31µM*
O=C(Nc1ccccc1)Nc1ccc(Cl)c(S(=O)(=O)N2CCOCC2)c1	15.3%	?	-32.8%[1.84 µM]	?	i
Cc1cccn2c(=O)c3cc(C#N)c(=NC(=O)c4ccccc4)n(Cc4ccco4)c3nc12	2.31µM*	/	7.31µM*	i	?
COc1cccc(C=NNC(=O)c2ccncc2)c1O	?	/	?	20.6µM*	i
c1ccc(COc2cccc(CN3CCN(c4ccccn4)CC3)c2)cc1	?	/	?	i	18.4µM*
CCN(CC)S(=O)(=O)c1ccc(N2CCOCC2)c(NC(=O)c2ccccc2)c1	0.7%	?	-3.1%	i	?
SMILES	MCF10A rerep	ELG1 repair inh	SW480 rereplic	KB-3-1 tox	KB-V1 MDR tox
CCOC(=O)c1cc2c(=O)n3ccccc3nc2n(CCOC)c1=NC(=O)c1c(-c2ccccc2Cl)noc1C	/	/	/	i	i
COc1cccc(/C=N/NC(=O)CSc2ccccc2C)c1O	?	-19.2%	?	?	6.51µM*
Cc1ccc2nc(C)cc(SCC(=O)N/N=C/c3ccco3)c2c1	1.5%	-1.2%	18.4%	i	i
CCC(=O)N(CCC(c1ccco1)C(C)C)Cc1ccccc1 (stereo not given)	15.2%	1.5%	-2.8%[9.22 µM]	i	i
CC(=O)Nc1cc([N+](=O)[O-])ccc1OCc1ccccc1	-0.9%	/	-0.8%	i	18.4µM*
O=C(OCc1nc2ccc(Cl)cc2n1CCO)c1ccccc1C(=O)c1ccccc1	-1.5%	-1.1%	2.3%	i	16.4µM*
Cc1c(Cc2ccccc2)sc(N)c1C(N)=O	/	0.7%	/	/	/
N#Cc1ccccc1NC(=O)COc1ccccc1C(=O)Nc1ccccc1	9.5%	20.6µM*	?	i	i
COc1cc(/C=C/c2nc3ccccc3nc2/C=C/c2cc(OC)c(OC)c(OC)c2)cc(OC)c1OC	/	/	/	?	i
O=C(Nc1cccn(Cc2ccccc2)c1=O)NC1CCCCC1	8.7%	-4.6%	5.1%	i	4.11µM*
CCN1CCN(C(=O)CN2C(=O)c3cccc4cccc2c34)CC1	-0.3%	0.7%	-3.1%	i	i
CSc1ccc(NS(=O)(=O)c2ccc(-n3cnnn3)cc2)cc1	1.4%	10.6%	-4.1%	i	?
Cn1c(=O)c2c(nc(CN3CCc4ccccc4C3)n2Cc2ccc(F)cc2)n(C)c1=O	10.6%	/	?	i	9.2µM*
O=C(Nc1cc(-c2nc3cc(Cl)ccc3o2)ccc1Cl)c1cc2ccccc2o1	/	/	/	i	?
O=C(NC(NC(=S)Nc1ccc(Cl)cc1Cl)C(Cl)(Cl)Cl)c1cccc([N+](=O)[O-])c1 (stereo not given)	11.6µM*	20.5%	20.6µM*	?	?
CN1CCc2cccc3c2[C@H]1Cc1ccc(O)c(O)c1-3	2.91µM*	23.1µM*!	8.2µM*!	?	?
COc1ccc(CCNC2CC(=O)N(CCc3ccc(OC)c(OC)c3)C2=O)cc1OC (stereo not given)	-2.1%	0.5%	-5.0%	i	18.4µM*
CCN1C[C@@H]2[C@@H]3C(=O)N(C)C(=O)[C@@H]3[C@](CC)(C1=O)N2C(=O)c1ccc(C)cc1	0.6%	/	-10.1%	i	i
O=C(Nc1cccc(-n2cccn2)c1)C1CCCN(Cc2cccc(F)c2F)C1 (stereo not given)	5.7%	?	7.1%	?	?
Nc1nc(NCCOCCO)nc(NC2CCCCC2)c1[N+](=O)[O-]	12.7%	14.2%	?	i	i

Source: PubChem BioAssay
